# Out of some 310,000 compounds screened, about 14,000 (4.5%) showed an effect of 50% or more. The effect is printed as a negative number. The list comes from a sample in which strong results are over-represented; it also holds similar structures and randomly drawn compounds.
# Target: human ether-à-go-go-related gene (hERG) potassium channel (human, UniProt Q12809)
# Test: primary screen, population patch clamp on CHO cells stably expressing hERG; higher = less effect of the substance
# 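Note: peak tail current of the secondary pulse compared with the same well before compound.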
# Chain of human ether-à-go-go-related gene (hERG) potassium channel (Q12809 whole entry, looked up): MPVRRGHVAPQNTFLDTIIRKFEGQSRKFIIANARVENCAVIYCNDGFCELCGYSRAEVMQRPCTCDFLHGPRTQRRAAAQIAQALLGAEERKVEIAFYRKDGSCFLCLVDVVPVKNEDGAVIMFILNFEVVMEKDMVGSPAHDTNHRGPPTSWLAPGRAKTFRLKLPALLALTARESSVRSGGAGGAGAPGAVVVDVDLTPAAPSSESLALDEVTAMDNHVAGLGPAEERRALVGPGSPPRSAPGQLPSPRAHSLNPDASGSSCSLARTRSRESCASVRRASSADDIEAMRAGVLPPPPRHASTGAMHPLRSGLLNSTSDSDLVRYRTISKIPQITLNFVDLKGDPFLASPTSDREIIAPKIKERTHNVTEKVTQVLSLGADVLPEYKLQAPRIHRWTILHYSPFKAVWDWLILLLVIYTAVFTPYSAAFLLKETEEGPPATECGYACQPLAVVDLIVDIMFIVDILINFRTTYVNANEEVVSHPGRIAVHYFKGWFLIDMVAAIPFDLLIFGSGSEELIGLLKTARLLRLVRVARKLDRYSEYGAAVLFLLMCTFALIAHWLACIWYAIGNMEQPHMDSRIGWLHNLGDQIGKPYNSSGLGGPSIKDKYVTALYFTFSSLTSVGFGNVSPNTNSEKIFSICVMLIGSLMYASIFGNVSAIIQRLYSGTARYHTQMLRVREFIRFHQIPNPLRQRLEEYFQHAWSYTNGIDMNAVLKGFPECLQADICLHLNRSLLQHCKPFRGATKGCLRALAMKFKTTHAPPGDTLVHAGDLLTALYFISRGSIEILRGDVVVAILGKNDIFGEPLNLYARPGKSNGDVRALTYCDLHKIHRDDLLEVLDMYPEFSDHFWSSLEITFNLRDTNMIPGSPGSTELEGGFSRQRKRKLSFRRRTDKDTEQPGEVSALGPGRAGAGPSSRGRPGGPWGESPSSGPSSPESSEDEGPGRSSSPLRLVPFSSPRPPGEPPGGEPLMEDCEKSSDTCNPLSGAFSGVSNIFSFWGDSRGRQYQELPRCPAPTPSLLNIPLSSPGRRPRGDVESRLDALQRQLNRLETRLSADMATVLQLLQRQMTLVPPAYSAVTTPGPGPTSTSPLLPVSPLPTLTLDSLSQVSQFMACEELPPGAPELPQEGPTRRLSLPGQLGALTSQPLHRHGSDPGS
row,Compound,"hERG current change (%, negative = inhibition) at 10uM [%]"
1,CC1CN(CC(=O)NCc2ccc(F)cc2)CC(C)O1 (stereo not shown),7.79
2,COc1cc(O)c(C(CCN2CCCC2)c2cc(OC)c(OC)c(OC)c2)c(OC)c1 (stereo not shown),-7.35
3,Cc1cc(NC(=O)c2cnn3cccnc23)no1,-0.805
4,CC(C)OCCCn1c(=NC(=O)c2ccncc2)c(C#N)cc2c(=O)n3ccccc3nc21,-74.2
5,Cc1ccc(S(=O)(=O)Nn2c(C)ccc2C)cc1,15.3
6,COc1cccc(CN2CCN(Cc3ccc4c(c3)OCCO4)CC2CCO)c1 (stereo not shown),-7.1
7,CCOc1ccc(NC(=O)CN(C)C(=O)CC2OC(=O)c3ccccc32)cc1OCC (stereo not shown),0.75
8,CN(C)CCCn1c2c(c(SCC(=O)Nc3ccc4c(c3)OCCO4)nc1=O)CCC2,-12.2
9,COc1ccc(OC)c(CN2CCN(C(=O)c3ccc(NS(=O)(=O)c4cccc([N+](=O)[O-])c4)cc3)CC2)c1,-70.6
10,Cc1cnc(-c2nnc(N(C)C(=O)C3CCCO3)s2)cn1 (stereo not shown),2.91
11,CN1CCC(C(=O)N2CCCC(C(=O)c3ccc4c5c(cccc35)CC4)C2)CC1 (stereo not shown),-61.1
12,CC(=O)c1ccc(S(=O)(=O)N2CCC(c3nc4ccccc4[nH]3)CC2)cc1,-54.3
13,CCOc1ccc(CCNC(=O)C2CCN(c3nnc(-n4cccc4)s3)CC2)cc1,-0.834
14,Nc1nc(Sc2ncccc2[N+](=O)[O-])n[nH]1,3.27
15,COc1ccc(S(=O)(=O)N2CCCCCC2)cc1C(=O)NCCc1ccc(F)cc1,-31.4
16,O=C(NCCCN1CCC(Cc2ccccc2)CC1)C1CC(=O)N(C2CCCC2)C1 (stereo not shown),-34.8
17,COc1cccc(OCC(O)CN2CCN(c3ncccn3)CC2)c1.Cl (stereo not shown),-11

row,Compound,"hERG current change (%, negative = inhibition) at 10uM [%]"
1,CC1CN(S(=O)(=O)c2ccc(C(=O)Nc3sccc3C(N)=O)cc2)CC(C)O1 (stereo not shown),-10.8
2,CCOc1ccccc1N1CC(C(=O)N(Cc2nnc(-c3ccccc3Cl)o2)C2CC2)CC1=O (stereo not shown),-16.8
3,O=C(NC(=S)Nc1ccc(Oc2ccc(Cl)cc2)cc1)c1ccccc1,10.7
4,CC(C)CCOc1ccc(NC(=O)C2OC3OC(C)(C)OC3C3OC(C)(C)OC23)cc1 (stereo not shown),20.5
5,O=C(c1ccccc1[N+](=O)[O-])N1CCCN(C(=O)c2ccccc2[N+](=O)[O-])CC1,-14.8
6,COc1cc(O)c(C(CCN2CCN(c3ccccc3)CC2)c2ccc3c(c2)OCO3)c(OC)c1 (stereo not shown),-16.6
7,CC(C)(C)n1nnnc1C(c1ccc(F)cc1)N1CCN(Cc2ccc3c(c2)OCO3)CC1 (stereo not shown),-37.8
8,COCCCN(C(=O)c1ccccc1)c1nc(-c2ccc(OC)cc2)cs1,18.3
9,COc1cc(N2C(=O)c3ccccc3C2=O)c(Cl)cc1C(=O)OCC(=O)N(C)C,-28.5
10,CSc1ccc(CN(C)C(=O)c2cccc(S(=O)(=O)N3CCN(Cc4ccccc4)CC3)c2)cc1,-1.76
11,Fc1ccc(C2C3=C(Nc4ncnn42)c2ccccc2OC3c2ccncc2)cc1 (stereo not shown),-60.4
12,CCN(CC)c1ccc(NC(=O)c2ccc(=O)[nH]c2)cc1S(=O)(=O)Nc1ccc(OC)cc1,-7.22
13,COc1cc(OC)cc(C(=O)NC2CCN(CCCOc3ccccc3)CC2)c1,-70.2
14,Cc1cc(C)c2[nH]c(=O)c(CN(CC3CCCO3)C(=S)NCc3ccco3)cc2c1 (stereo not shown),-4.81
15,O=C(CN1CCN(c2ccccc2O)CC1)NC(c1ccccc1)c1ccccc1,-22.7
16,O=C(Cc1ccccc1)Nc1ccccc1N1CCCC1,9.76
17,O=C(Nc1cccc([N+](=O)[O-])c1)C12CC3CC(C1)CC(n1cnc([N+](=O)[O-])n1)(C3)C2,-67.8

# — article PMC4336329 (PLoS ONE, 2015)
